Compound activity as filed in PubChem BioAssay.
Shown is part of a subset that was picked to be rich in hits.
Hedgehog inh – Hedgehog pathway signaling inhibitors, primary screen, luminescence, Shh-LIGHT2 cells, Gli-luciferase; Shh-LIGHT2 Gli-luciferase reporter, 30 h; inhibition, % (no concentration beside the values); hit rate 2.1% among 22,000; AID 2313, 2010;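 active = mean inhibition across valid replicates above about 65%, limit read from the data; inconclusive = mean under the limit, yet half or more replicates past it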;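 note: pathway switched on by Shh-conditioned medium diluted 1 in 25 in low serum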
MITF inh – inhibitors of MITF, primary screen, MITF inhibitor project, cell-based, luminescence | TRPM1 promoter luciferase, 24 h | AID 2240, 2010 | hit rate 0.28% among 37,000 | inhibition, % (no concentration beside the values); in the data active = inhibition above about 85%; inconclusive = no clear call, values can overlap the other calls; inactive = below about 68%;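 note: human melanocyte line stably carrying TRPM1 promoter luciferase reporter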
BJeLR viability – BJeLR cell viability loss, primary screen, luminescence, CellTiterGlo ATP. BJeLR fibroblasts viability, 48 h; HRASV12, hTERT and SV40 LT/ST transformed. viability loss activity score, % (no concentration beside the values). hit rate 0.64% among 30,000. AID 2275, 2010; in the data active = viability loss activity score above about 50%; inconclusive = no clear call, values can overlap the other calls; inactive = below about 35%;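 note: higher score means fewer live cells and less ATP luminescence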
YB-1 expression – inhibitors of YB-1 gene expression, primary screen, cell-based, fluorescence; U2OS, qRT-PCR YB-1 vs CDIP delta delta Cp, 16 h; hits give high values; zero = DMSO, each unit about twofold; delta delta Cp (YB-1 minus CDIP) (no concentration beside the values); hit rate 0.37% among 30,000; AID 434959, 2010;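 active = delta delta Cp rounded down to an integer at or above 3, about 3 SD of DMSO wells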;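 note: higher means less YB-1 transcript or more CDIP transcript relative to DMSO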
Each line names hits and unclear results; the compound was inactive in the other large screens.

Cc1c(C2CCN(CCc3ccccc3)CC2)noc1-c1ccc(Cl)cc1	Hedgehog inh 77
C[C@@H]1C[C@H]2[C@@H]3CCC4=CC(=O)C=C[C@]4(C)[C@@]3(F)[C@@H](O)C[C@]2(C)[C@@]1(O)C(=O)CO	none
CCC(C(=O)N1CCCC1)n1c(C(=O)OC)cc2sccc21 (stereo unspecified)	none (no result: Hedgehog inh, MITF inh, YB-1 expression)
CC(O)CC(=O)c1cc(O)ccc1O (stereo unspecified)	YB-1 expression 4.6
C[C@@H]1CN([C@H](C)CO)C(=O)Cc2cc(NC(=O)Nc3ccc4c(c3)OCO4)ccc2O[C@@H]1CN(C)Cc1ccc(C(=O)O)cc1	none (no result: Hedgehog inh, BJeLR viability)
CCOc1ccc(C(=O)Nc2cc(C)ccn2)cc1	BJeLR viability 90 (no result: Hedgehog inh, MITF inh, YB-1 expression)
COc1ccc(C2=Nn3cnnc3SC2)cc1OC	none (no result: Hedgehog inh, MITF inh, YB-1 expression)
O=C(NC1CCCCC1)N1c2ccccc2CCc2ccccc21	none (no result: Hedgehog inh, MITF inh, YB-1 expression)
CC(C)CC1NC(=O)C(CC(C)C)N(O[C@@H]2O[C@H](COC(=O)CCC(=O)O)[C@@H](O)[C@H](O)[C@H]2O)C1=O (stereo partly specified)	Hedgehog inh 74, YB-1 expression 4.9
CS(=O)(=O)N(CC(=O)Nc1ccc(Cl)c(Cl)c1)c1ccc(Br)cc1	MITF inh 116 (no result: Hedgehog inh, BJeLR viability, YB-1 expression)
Cc1noc(C)c1S(=O)(=O)Nc1ccc2c(c1)C(=O)N([C@H](C)CO)C[C@H](C)[C@H](CN(C)C(=O)Nc1ccc(C(F)(F)F)cc1)OCCCC[C@@H](C)O2	Hedgehog inh 100 (no result: BJeLR viability)
O=C(COc1ccc(Br)cc1)NCC1CCCO1 (stereo unspecified)	YB-1 expression 9.5
CS(=O)(=O)N(CC(=O)Nc1ccc(Cl)c(Cl)c1)c1cc(Cl)cc(Cl)c1	none (no result: Hedgehog inh, BJeLR viability, YB-1 expression)
O=C(C1CC1)N1c2ccccc2CCc2ccccc21	BJeLR viability 54 (no result: Hedgehog inh, MITF inh, YB-1 expression)
C[C@@H]1CCCCO[C@@H](CN(C)C(=O)Nc2ccc(C(F)(F)F)cc2)[C@@H](C)CN([C@H](C)CO)C(=O)c2cc(NS(=O)(=O)c3ccc(F)cc3)ccc2O1	Hedgehog inh 98 (no result: BJeLR viability)
CC(=O)N1CCN(c2ccc(OCC3CO[C@](Cn4ccnc4)(c4ccc(Cl)cc4Cl)O3)cc2)CC1 (stereo partly specified)	Hedgehog inh 107
COc1cc2c(c(OC)c1OC)-c1ccc(OC)c(=O)cc1[C@@H](NC(C)=O)CC2	Hedgehog inh 91, BJeLR viability 60
O=C(CN1C(=O)/C(=C\c2ccc(C(F)(F)F)cc2)Sc2ccccc21)N1CCc2ccccc2C1	none (no result: Hedgehog inh, MITF inh, YB-1 expression)
O=C(CSc1ccc(F)cc1Cl)C12CC3CC(CC(C3)C1)C2	YB-1 expression 7.2
CC(=O)OCC(=O)[C@@]1(O)[C@H](C)C[C@H]2[C@@H]3CCC4=CC(=O)C=C[C@]4(C)[C@@]3(F)[C@@H](O)C[C@@]21C	Hedgehog inh 82
C=C1CCC(O)/C(C)=C\CC(C(C)C)C(OC2OC(COC(C)=O)C(O)C(O)C2O)C1 (stereo unspecified)	none
Cc1nc(-c2ccc(S(=O)(=O)N3CCCc4ccccc43)s2)cs1	BJeLR viability 56 (no result: Hedgehog inh, MITF inh, YB-1 expression)
C/C=C(/C)C(=O)O[C@H]1CC(C)(C)C[C@H]2C3=CCC4[C@@]5(C)CC[C@H](O[C@@H]6O[C@H](C(=O)O)[C@@H](O[C@@H]7O[C@H](CO)[C@H](O)[C@H](O)[C@H]7O[C@@H]7O[C@H](CO)[C@@H](O)[C@H](O)[C@H]7O)[C@H](O)[C@H]6O[C@@H]6O[C@@H](C)[C@H](O)[C@@H](O)[C@H]6O)C(C)(C)C5CC[C@@]4(C)[C@]3(C)C[C@@H](O)[C@@]12CO (stereo partly specified)	Hedgehog inh 99, MITF inh 92, BJeLR viability 127
C[C@@H]1O[C@@H](O[C@@H]2CC[C@@]3(C)C(CC[C@]4(C)C3CC=C3[C@@H]5CC(C)(C)CC[C@]5(C(=O)O[C@@H]5O[C@H](CO)[C@@H](O)[C@H](O)[C@H]5O)CC[C@]34C)[C@]2(C)CO)[C@H](O)[C@H](O[C@@H]2OC[C@@H](O)[C@H](O)[C@H]2O)[C@H]1O (stereo partly specified)	none
C=C1CCC2C(C)(CO)CCCC2(C)C1CC/C(C)=C/C(=O)O (stereo unspecified)	none (no result: MITF inh, BJeLR viability)
CNC[C@@H]1Oc2c(N)cccc2C(=O)N([C@@H](C)CO)C[C@H]1C	none
C=CCn1c(Sc2ncnc3c2cnn3-c2ccccc2)nnc1-c1ccncc1	BJeLR viability 69 (no result: Hedgehog inh, MITF inh, YB-1 expression)
COc1ccc(C(OC(=O)c2ccccc2)c2nccc3ccccc23)cc1 (stereo unspecified)	none (no result: Hedgehog inh)
CC(=O)OC1COC(OC2C(O)C(C)OC(OC3C(OC4CCC5(C)C(CCC6(C)C5CC=C5C7CC(C)(C)CCC7(C(=O)O)CCC56C)C4(C)CO)OCC(O)C3O)C2O)C(O)C1OC(C)=O (stereo unspecified)	Hedgehog inh 98
C[C@@H]1O[C@@H](O[C@H]2[C@@H]3C=CO[C@@H](O[C@@H]4O[C@H](CO)[C@@H](O)[C@H](O)[C@H]4O)[C@@H]3[C@@]3(CO)O[C@@H]23)[C@H](OC(=O)/C=C/c2ccc(O)cc2)[C@H](O)[C@H]1O	Hedgehog inh 65 (no result: MITF inh, BJeLR viability)
CCOc1ccc(C(=O)Nc2ccc(OCC(=O)O)cc2)cc1	none (no result: Hedgehog inh, BJeLR viability, YB-1 expression)
CCOC(=O)c1cc(-c2ccccc2)sc1NC(=O)CCN1CCN(CC)CC1	BJeLR viability 51 (no result: Hedgehog inh, MITF inh, YB-1 expression)
C[C@@H]1O[C@@H](O[C@H]2[C@@H]3C=CO[C@@H](O[C@@H]4O[C@H](CO)[C@@H](O)[C@H](O)[C@H]4O)[C@@H]3[C@@]3(CO)O[C@@H]23)[C@H](O)[C@H](O)[C@H]1OC(=O)/C=C/c1ccccc1	none (no result: MITF inh, BJeLR viability)
C=Cc1cncc2c(=O)n3c(cc12)-c1[nH]c2ccccc2c1CC3	none
O=C(Cc1ccccc1)NC1CCN(C(=O)C2CCC2)CC1	none
CC1=C(C#N)C(c2ccccc2)C2=C(CC(c3ccccc3)CC2=O)N1 (stereo unspecified)	none (no result: Hedgehog inh, MITF inh, YB-1 expression)
Cc1ccc(S(=O)(=O)Nc2ccc3c(c2)C(=O)N([C@H](C)CO)C[C@H](C)[C@@H](CN(C)C(=O)Nc2ccc(C(F)(F)F)cc2)OCCCC[C@@H](C)O3)cc1	none (no result: BJeLR viability)
O=C1c2c(O)cc(O)cc2O[C@@H](c2ccc(O)cc2)[C@H]1[C@@H]1C(=O)c2c(O)cc(O)cc2O[C@H]1c1ccc(O)cc1	Hedgehog inh 72
CC(C)N1CCN(c2ccc(OC[C@H]3CO[C@](Cn4cncn4)(c4ccc(Cl)cc4Cl)O3)cc2)CC1	none
C[C@H](CO)N1C[C@H](C)[C@H](CN(C)C(=O)Nc2ccc(F)cc2)Oc2ccc(NS(=O)(=O)c3cn(C)cn3)cc2C1=O	none (no result: Hedgehog inh)
O=S(=O)(Nc1nc2ccccc2nc1NCCc1ccccc1)c1ccc(Cl)cc1	Hedgehog inh 78
Cc1cccc(NC(=O)CCn2cnc3ccccc3c2=O)c1C	none (no result: Hedgehog inh, BJeLR viability, YB-1 expression)
CC1=C(CO)C(=O)OC([C@@H](C)C2CC[C@H]3C4C[C@H]5O[C@]56[C@@H](O)C=CC(=O)[C@]6(C)C4CC[C@]23C)C1 (stereo partly specified)	Hedgehog inh inconclusive, MITF inh 90
CN(C(=O)C(Cl)Cl)c1ccc(OC(=O)c2ccco2)cc1	YB-1 expression 3.7
COc1ccc(NC(=O)Nc2cccc3c2O[C@H](CN(C)CC2CCCCC2)[C@@H](C)CN([C@H](C)CO)C3=O)cc1	none
CC(C)NC(=O)N(C)C[C@H]1OCc2cnnn2CCCC(=O)N([C@@H](C)CO)C[C@@H]1C	none (no result: Hedgehog inh, MITF inh, BJeLR viability)
CC1(C)COC(CCC/C=N/NC(=O)CCCCCC(=O)O)OC1	none (no result: Hedgehog inh, MITF inh, BJeLR viability)
CSc1sc(C#N)c2c1C(=O)CC(c1ccccc1)C2 (stereo unspecified)	Hedgehog inh 86
Cc1noc(C)c1S(=O)(=O)Nc1ccc2c(c1)C(=O)N([C@H](C)CO)C[C@H](C)[C@@H](CN(C)C(=O)Nc1ccc(C(F)(F)F)cc1)OCCCC[C@@H](C)O2	none (no result: BJeLR viability)
O=C1NCCN1CCNC(=S)Nc1cc(C(F)(F)F)cc(C(F)(F)F)c1	none
COc1cc(/C=C/C(=O)N2CCC=CC2=O)cc(OC)c1OC	Hedgehog inh 84
Cc1cc(N(Cc2cccc(Cl)c2Cl)C(=O)c2ccccc2)no1	none
c1ccc2[nH]c(-c3cscn3)nc2c1	BJeLR viability 59
